According to PMC12136788:
In all, about 5,800 sequences were measured (“enrichment r”: median about 0.68, highest 2% from about 11 on). Only a sample is shown.

T1: UNK ZnF1-6 (called full-length) (human, UniProt Q9C0B0 30-357)
T1 sequence: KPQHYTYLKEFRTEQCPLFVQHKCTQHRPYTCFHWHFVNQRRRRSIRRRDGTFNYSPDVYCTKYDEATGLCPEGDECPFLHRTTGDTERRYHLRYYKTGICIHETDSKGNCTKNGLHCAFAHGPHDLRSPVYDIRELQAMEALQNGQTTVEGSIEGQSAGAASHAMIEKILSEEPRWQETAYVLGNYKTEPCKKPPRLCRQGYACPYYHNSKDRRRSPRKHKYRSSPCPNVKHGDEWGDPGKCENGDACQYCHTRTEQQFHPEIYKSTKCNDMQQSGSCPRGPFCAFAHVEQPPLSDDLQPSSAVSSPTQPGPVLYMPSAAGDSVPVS

B1: chr8:23842656:23842757:-|3pUTR|ENSG00000159167|msi1|total|mutant (ssRNA)
RNA: GGGAGUUCUACAGUCCGACGAUCCCCCAAACUUAUGGACACUGCCUCCGCCUCUUGGAAAUCAGGCCGACCAUAUUCUAAGUCCGACUCUUCCCCUCCCUCCCACACUUCCCACCCCCAGGCAAGGCUGACUUCUCUGAAUCACAACAGAGGAUUGAGCAUCA
B2: ENSG00000070961:be:win_3851|3pUTR|ENSG00000070961|bound_else_gene|NA|bound_elsewhere_windowed (ssRNA)
RNA: GGGAGUUCUACAGUCCGACGAUCUUUUUGGGGGGUGGGAGAAAUGAACUGACAGAUAAACAGUAACUCAGCGUAAGUGACCUGUGGAUCAUCAGUAGUACCCAAGCAUGGUCCUGAACAGUGUAUUAGCAGAGCUUUAGUUUACAACAGAGGAUUGAGCAUCA
B3: chr19:34227675:34227687:+|3pUTR|ENSG00000257103|msi1_unk|FALSE|overlapping (ssRNA)
RNA: GGGAGUUCUACAGUCCGACGAUCUUAAAACAUGAGCAUUAAAUAUAUUUGGAAUAGCAGAAGGUUAAGUAAUUUCUUAUGUAUAGUUAAACUAAAGCAGUACUUCAGUGGGACUUAACAAGUAUUUUUUCAUCACUGAAAGGUCAACAGAGGAUUGAGCAUCA
B4: chr19:51415897:51416167:-|CDS|ENSG00000142512|control|control|control (ssRNA)
RNA: GGGAGUUCUACAGUCCGACGAUCGCCACACUGAGCUGGGUCCUGCAGAACAGAGUCCUCUCCUCGUCCCAUCCCUGGGGCCCUAGACCCCUGGGGCUGGAGCUGCCCGGGGUGAAGGCUGGGGAUUCAGGGCGCUACACCUGCCAACAGAGGAUUGAGCAUCA
B5: chr1:180199467:180199568:+|3pUTR|ENSG00000116260|msi1|FALSE|unique (ssRNA)
RNA: GGGAGUUCUACAGUCCGACGAUCCACAGGAACAAUUUCCUCAAGGAGACAGUGGCAUGGAGCUUUGAAAGACGAGUAGGUGUUAGCAAGGAAAUAAGGAGGAACGGGGGUUACGGGCAGAGGAGAAAGCACAUGCCAAGUCAGCAACAGAGGAUUGAGCAUCA
B6: chr15:55376998:55377117:-|CDS|ENSG00000260916|unk|total|mutant (ssRNA)
RNA: GGGAGUUCUACAGUCCGACGAUCUAUCUAUAUUGGAACUGCCAGUGAUGAUUCUGAUAUUGUUACCCUUGAGCCACCUAAGUCCGAAGAAAUUGGAAAUCAAGAAGUUGUCAUUGUUGAAGAAGCACAGAGUUCAGAAGACUUCAACAGAGGAUUGAGCAUCA
B7: chr15:63774837:63774950:-|CDS|ENSG00000103657|unk|FALSE|unique (ssRNA)
RNA: GGGAGUUCUACAGUCCGACGAUCGUAACAACAUUUCUUAAAGGAGUCACUAUUCCUAAUUCUGGGGCAGACACUUUAGGUCGUAGAUUAGCUUCUGAGUUGCUGCUUGGUUUGGCAGCUCAACGAGGCUCAUUGCGAUAUCUUCAACAGAGGAUUGAGCAUCA
B8: chr12:68660398:68660499:+|3pUTR|ENSG00000127314|msi1|total|mutant (ssRNA)
RNA: GGGAGUUCUACAGUCCGACGAUCUUGAGGUGGCCAAAUGUAAACUAAAAGCCUUAAUUAAAGUGGUGCAAUUUUGUAUAACUCCGCAUCAGCCGUUCAAUAAAUUUGGAUUGCCAUGCAAGGGCUUGCAUUAUAAUUACUUGCCAACAGAGGAUUGAGCAUCA
B9: chr5:103029089:103029184:+|3pUTR|ENSG00000145730|msi1_unk|FALSE|overlapping (ssRNA)
RNA: GGGAGUUCUACAGUCCGACGAUCAACCAAGCUUUGAUUUAGAUUGAGUAAGAUUUACCCAGAAUGUCAGAUUCCUUUCCCUUUAGCACGUUUAAAGUUCUGUGUAUUUAAUUGUAAACUGUACUAGUCUGUGUGGGACUGUACCAACAGAGGAUUGAGCAUCA
B10: chr2:32415436:32415554:+|CDS|ENSG00000115760|unk|FALSE|unique (ssRNA)
RNA: GGGAGUUCUACAGUCCGACGAUCUGGGACUUUGGUUCAGUGCUUGAGGCUGCCAAAGUUUGCAGAGGAGGAGAAUCUUUGUAUAGACUCAAUAACUCCUUGUGCUGACGGAAUUCAUUUGUUGGUAGGACUGCGGACAUGCCCCAACAGAGGAUUGAGCAUCA
B11: chr1:43978039:43978149:+|3pUTR|ENSG00000117410|unk|total|mutant (ssRNA)
RNA: GGGAGUUCUACAGUCCGACGAUCGGCCGUGCCUCACUUUUAUUUAUUGCUGGUUUUCCUGGGACAGCUGGAGCUGUGUCCCUCCGCCUUUCAGAGGCUUGGUGUUCAGGGCCCUCCCUGCACUCCCCUCUUGCUGCGUGUUGACAACAGAGGAUUGAGCAUCA
B12: ENSG00000107863:be:win_5401|CDS|ENSG00000107863|bound_else_gene|NA|bound_elsewhere_windowed (ssRNA)
RNA: GGGAGUUCUACAGUCCGACGAUCAGACAUACACUAGGAGGGCACAGAGAUGCUACCGAAAUCAGCGUUUUGAAUUUUUGGAAAGUGCAUGAGCAGAGCGGGGAGAGAGAAUCUGAACUUUCAGCUGUAAACCGGUUAAAACCACAACAGAGGAUUGAGCAUCA
B13: ENSG00000156976:stop:overlap|stop_codon|ENSG00000156976|stop_codon|NA|stop_codon (ssRNA)
RNA: GGGAGUUCUACAGUCCGACGAUCCUUUGGUUAUAAAUUAUGAUCUACCUACCAAUCGUGAAAACUAUAUUCACAGGAGUCGAUAGCAGCAGUUGGUGACGAGAUGGCACUCAGAAACGGCGUUGACGUAAUUUAGGACGUGGACAACAGAGGAUUGAGCAUCA
B14: chr2:159967538:159967678:-|CDS|ENSG00000153246|control|control|control (ssRNA)
RNA: GGGAGUUCUACAGUCCGACGAUCUAGUGAAGAGUGUUCAGUUUCUAUGCCUAGUAUCUGUAAGCGAAAAAAGGUUUGGCUCAUAGAGAAAAAGAAAGAUACACCAAAACAACAUGGAACGUGUCCCAAAGGAUGGCUAUAUUUCAACAGAGGAUUGAGCAUCA
B15: ENSG00000187498:stop:overlap|stop_codon|ENSG00000187498|stop_codon|NA|stop_codon (ssRNA)
RNA: GGGAGUUCUACAGUCCGACGAUCAGGUGAACCGGGACCUCCUGGAUUGCCAGGCUCCGUGGGGUCUCCAGGAGUUCCAGGAAUAGGCCCCCCUGGAGCUAGGGGUCCCCCUGGAGGACAGGGACCACCGGGGUUGUCAGGCCCCAACAGAGGAUUGAGCAUCA
B16: chr10:71816642:71816777:-|3pUTR|ENSG00000197746|msi1_unk|total|mutant (ssRNA)
RNA: GGGAGUUCUACAGUCCGACGAUCUUGUUUGGGGUUCUGUGGGUUUGGGUGGGAAGAGGGCCAUCUGCCUGAAUGUAACCUGCCCGCUCUCCGAAGGCCCUGCGGGCCUGGCUUGUGUGAGCGUGUGGACAGUGGUGGCCGCGCCAACAGAGGAUUGAGCAUCA
B17: chr20:35276351:35277713:-|three_prime_utr|ENSG00000126005|control|control|control (ssRNA)
RNA: GGGAGUUCUACAGUCCGACGAUCCUCCUCUCCCCACGUCCCUGCGUCUCUUACACCCCCUCCCACCCGAGGCUCCCCAGAGAUAGCAGAGAAUUCGAAGAGGUCGCCGGGGACUGGAAAGAAGUCCCGGCAGGGCCGCCUUCGCAACAGAGGAUUGAGCAUCA
B18: chr2:42328916:42329027:+|CDS|ENSG00000143924|unk|FALSE|unique (ssRNA)
RNA: GGGAGUUCUACAGUCCGACGAUCAGAAGGAUCUGAUGGGACAGAUAUCAAUGCACUGGUGCGAUCCCACAAUAGAAAGGUGAUAGCUGUUGCCGAUGACUUUUGUAAAGUCCAUCUGUUUCAGUAUCCCUGCUCCAAAGCAAACAACAGAGGAUUGAGCAUCA
B19: chr1:28742582:28742694:+|CDS|ENSG00000198492|unk|FALSE|bound_elsewhere (ssRNA)
RNA: GGGAGUUCUACAGUCCGACGAUCAGCAACGGAGAGCCCCACUUCCUACCAGAUGCAAUGUUUGGGCAACCAGGAGCCCUAGGUAGCACUCCAUUUCUUGGUCAGCAUGGUUUUAAUUUCUUUCCCAGUGGGAUUGACUUCUCACAACAGAGGAUUGAGCAUCA
B20: chr1:235182574:235182675:-|CDS|ENSG00000054267|unk|FALSE|unique (ssRNA)
RNA: GGGAGUUCUACAGUCCGACGAUCUUUGACCAACAACAGAAAUGAUCUUAUUUCAAAGGAGGAACAGAACAGUUCAUCUUUGCUAGAAGAAAACAAAGUUCAUGCAGAUUUGGUAAUAUCCAAACCAGUGUCAAAAUCUCCAGACAACAGAGGAUUGAGCAUCA
B21: chr14:81473690:81473791:-|3pUTR|ENSG00000071537|msi1|total|mutant (ssRNA)
RNA: GGGAGUUCUACAGUCCGACGAUCCAGUGUUUUGGAAGUAUGCAUGCAGGCCUAUAAAUGAAAAACACAAUUCUUUAUGUGUACCGCAUGUGUAUUAAUGUCUAACUACAUACGCAAAAACUUCCUUUACAGAGGUUCGGACUACAACAGAGGAUUGAGCAUCA
B22: chr3:124966548:124966651:-|3pUTR|ENSG00000173706|unk|FALSE|bound_elsewhere (ssRNA)
RNA: GGGAGUUCUACAGUCCGACGAUCAGGAAGAAUGCAAAGUUCAGUAUUUCAAUACUUUGUAUUUUACUUGAAAUUACCCUUAGUAGCAUCUUUUUUUUCCUGUCUGAAAGCUUUUGUGUGGAUGAGAAGGGACAUUUCAUUUCCCAACAGAGGAUUGAGCAUCA

biological target: T1, UNK ZnF1-6 (called full-length); assay: nsRBNS (natural sequence RNA bind-n-seq); RBNS binding buffer (assumed for nsRBNS): 25 mM Tris pH 7.5, 150 mM KCl, 3 mM MgCl2, 0.01% Triton X-100, 500 ug/ml BSA, 20 U/ml SUPERase-In, 4 C; UNK is unkempt and MSI1 is Musashi-1; names of the RNAs are library labels; protein concentration not given here; high values mean tight binding

Question: How did the binding signal turn out when B1 was run?
Answer: 1.07 enrichment R

Question: How did the binding signal turn out when B2 was run?
Answer: 1.18 enrichment R

Question: Which binding signal does the source give for B3 here?
Answer: 1.37 enrichment R

Question: Which binding signal does the source give for B4 here?
Answer: 0.641 enrichment R

Question: With B5 as the binder, how does the binding signal read?
Answer: 1.51 enrichment R

Question: B6 was tested. Which binding signal did it give?
Answer: 0.258 enrichment R

Question: How did the binding signal turn out when B7 was run?
Answer: 0.542 enrichment R

Question: Which binding signal does the source give for B8 here?
Answer: 0.352 enrichment R

Question: B9 was tested. Which binding signal did it give?
Answer: 1.16 enrichment R

Question: How did the binding signal turn out when B10 was run?
Answer: 0.624 enrichment R

Question: B11 was tested. Which binding signal did it give?
Answer: 0.779 enrichment R

Question: Which binding signal does the source give for B12 here?
Answer: 0.693 enrichment R

Question: For B13, which binding signal is on record?
Answer: 0.52 enrichment R

Question: B14 was tested. Which binding signal did it give?
Answer: 0.378 enrichment R

Question: B15 was tested. Which binding signal did it give?
Answer: 0.745 enrichment R

Question: With B16 as the binder, how does the binding signal read?
Answer: 0.901 enrichment R

Question: How did the binding signal turn out when B17 was run?
Answer: 0.869 enrichment R

Question: With B18 as the binder, how does the binding signal read?
Answer: 0.424 enrichment R

Question: Which binding signal does the source give for B19 here?
Answer: 0.665 enrichment R

Question: Which binding signal does the source give for B20 here?
Answer: 0.258 enrichment R

Question: B21 was tested. Which binding signal did it give?
Answer: 0.563 enrichment R

Question: B22 was tested. Which binding signal did it give?
Answer: 1.1 enrichment R
